This is part of a sample that, as a whole, favours compounds with a hit. Of some 83,000 tested, about 20% had one in any assay.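 Cells were grown in 96-well plates and exposed to the test compound at a single concentration for 48 hours; results are reported as percent growth, with values below 10 considered active.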 A number with no mark means an inactive call. Activity calls are given as the source filed them.

Some test systems named below: T-47D breast; BT-549 breast; MDA-MB-435 melanoma; SW-620 colon; MCF7 breast; HCT-116 colon; HCC-2998 colon; KM12 colon.
Assay in all cases: NCI-60 one-dose screen, 48 h (100 = growth as untreated, 0 = no growth, -100 = all killed)
Holding throughout (conditions): 10 µM unless noted

In the case of `O=c1cc(CSc2nnc(-c3ccc(F)cc3)o2)c2ccc3ccccc3c2o1`, the growth with T-47D breast is 100%; with BT-549 breast, 111%; with MDA-MB-435 melanoma it was 106%; in the assay on SW-620 colon, 94.5%; in the assay on MCF7 breast, 93.5%; with HCT-116 colon, 93.2%. In addition, the growth in the assay with HCC-2998 colon is 95.4%; with KM12 colon, 100%.
Regarding `O=C(/C=C/C=C/c1ccc2c(c1)OCO2)N/N=C\c1ccc(O)cc1O`, the growth with T-47D breast is 23.9%; with BT-549 breast, 27.3%; with MDA-MB-435 melanoma it was 32.6%; in the assay on SW-620 colon, 26.5%; with MCF7 breast, 14.1%; in the assay with HCT-116 colon, 8.67% (active). Also, the growth was 38.9% with HCC-2998 colon and 23.4% in the assay on KM12 colon.
Regarding `Cc1ccc2c(C(C[N+](=O)[O-])c3ccccc3F)c(-c3ccccc3)[nH]c2c1` (stereo not given), the growth in the assay with T-47D breast is 29.3%; in the assay with BT-549 breast, 50%; in the assay with MDA-MB-435 melanoma it was -30.3% (active); with SW-620 colon it was 19.7%; with MCF7 breast, 24.4%; in the assay on HCT-116 colon it was 25.9%. In addition, the values for the growth in the assay on HCC-2998 colon and with KM12 colon were 73.9% and 23.3%, respectively.
Take `O=c1cc(CSc2nnc(SCc3cc(=O)oc4c3ccc3ccccc34)o2)c2ccc3ccccc3c2o1`: the growth with T-47D breast is 78.6%; in the assay with BT-549 breast, 107%; in the assay on MDA-MB-435 melanoma, 112%; with SW-620 colon, 98.1%; with MCF7 breast, 93.7%; in the assay on HCT-116 colon, 104%. Also, the growth was 101% in the assay with HCC-2998 colon and 98.2% with KM12 colon.
Take `O=C(COc1cccc(/C=C2\COc3ccccc3C2=O)c1)Nc1nccs1`: the growth with T-47D breast is 54.7%; in the assay on BT-549 breast it was -79.6% (active); in the assay on MDA-MB-435 melanoma it was 53.5%; in the assay with SW-620 colon, -40.7% (active); in the assay with MCF7 breast, -12.5% (active); in the assay with HCT-116 colon it was -100% (active). For the same compound, the growth is -85.6% (active) in the assay on HCC-2998 colon and -44.6% (active) with KM12 colon.
Take `O=C(CCN1C(=O)/C(=C/c2ccc(Cl)cc2)SC1=S)NCCCN1CCOCC1`: the growth is 90.8% in the assay with T-47D breast; 106% in the assay with BT-549 breast; 98.9% in the assay on MDA-MB-435 melanoma; 100% with SW-620 colon; 90.1% in the assay with MCF7 breast; 98.7% in the assay on HCT-116 colon. For the same compound, the growth with HCC-2998 colon was 105%; with KM12 colon, 104%.
On to `OC(c1cc2cc(Cl)c(Cl)cc2c2cc(C(F)(F)F)ccc12)C1CCCCN1` (stereo not given), for which the growth with T-47D breast was -78.6% (active); in the assay on BT-549 breast it was 76.4%; with MDA-MB-435 melanoma, -73.9% (active); in the assay with SW-620 colon it was -74% (active); with MCF7 breast, -87.3% (active); in the assay with HCT-116 colon, -87.3% (active). In addition, the figures for the growth in the assay with HCC-2998 colon and in the assay with KM12 colon were -80.9% (active) and -91.1% (active), respectively.
`O=C1c2cc3c(cc2-c2c1c1ccc(F)cc1c(=O)n2C[C@H](O)[C@@H](O)[C@H](O)CO)OCO3`: the growth in the assay with T-47D breast is -4.06% (active); in the assay with BT-549 breast it was -21.3% (active); with MDA-MB-435 melanoma it was -76.2% (active); in the assay on SW-620 colon, 7.68% (active); in the assay on MCF7 breast, 4.18% (active); in the assay with HCT-116 colon, 9.8% (active). Further, the figures for the growth with HCC-2998 colon and in the assay on KM12 colon were -8.31% (active) and 7.39% (active), respectively.
Regarding `COc1ccc(N=Nc2nccs2)c(O)c1`, the growth is 36.5% in the assay with T-47D breast; 74.1% in the assay with BT-549 breast; 58.7% in the assay with MDA-MB-435 melanoma; 34.4% in the assay with SW-620 colon; 20.4% in the assay with MCF7 breast; 22.3% in the assay on HCT-116 colon. Also, the growth was 60.8% in the assay with HCC-2998 colon and 33.3% in the assay on KM12 colon.
As for `Cc1cc(N2CCN(c3ccnc4cc(Cl)ccc34)CC2)nc(NC2CCCCC2)n1`, the growth in the assay with T-47D breast was 7.8% (active); in the assay on BT-549 breast it was 51.9%; in the assay on MDA-MB-435 melanoma it was -6.47% (active); in the assay with SW-620 colon, 14.9%; in the assay with MCF7 breast, 12.8%; in the assay with HCT-116 colon, 3.19% (active). Besides, the growth is 18.2% in the assay with HCC-2998 colon and 30.1% in the assay on KM12 colon.
On to `O=C1OCC2=C1C(c1ccncc1)c1cc3c(cc1N2CCO)OCO3` (stereo not given), for which the growth is 91.1% in the assay on T-47D breast; 112% with BT-549 breast; 96.7% with MDA-MB-435 melanoma; 93.4% in the assay on SW-620 colon; 96.3% with MCF7 breast; 107% with HCT-116 colon. Further, the growth in the assay with HCC-2998 colon was 103%; in the assay with KM12 colon it was 97.8%.
Turning to `CCCCCCN(CCCCCC)CCC(O)c1ccc2ccccc2c1` (stereo not given), the growth is 34.4% in the assay on T-47D breast; 74.7% in the assay with BT-549 breast; 68.3% in the assay with MDA-MB-435 melanoma; 48.2% in the assay with SW-620 colon; 26.6% in the assay on MCF7 breast; 24.3% in the assay with HCT-116 colon. For the same compound, the growth in the assay on HCC-2998 colon is 44.6%; in the assay on KM12 colon it was 56.2%.
Take `COc1ccc2c(c1)c(-c1nonc1-c1cn(C)c3ccccc13)cn2C`: the growth was 33.5% in the assay with T-47D breast; 60.2% in the assay on BT-549 breast; 1.09% (active) in the assay on MDA-MB-435 melanoma; 24.5% with SW-620 colon; 24% in the assay on MCF7 breast; 26.6% in the assay with HCT-116 colon. Besides, the growth is 45.4% with HCC-2998 colon and 25.7% in the assay with KM12 colon.
As for `O=[N+]([O-])c1ccc(Nc2nc(NCCN3CCOCC3)ncc2[N+](=O)[O-])cc1`, the growth is 100% with T-47D breast; 89% with BT-549 breast; 97.8% with MDA-MB-435 melanoma; 89.1% with SW-620 colon; 79.8% in the assay on MCF7 breast; 88.1% in the assay on HCT-116 colon. The growth was 93.4% in the assay on HCC-2998 colon and 99% with KM12 colon.
In the case of `COc1ccc(S(=O)(=O)N2CCCCC2)cc1NC(=O)c1[nH]c(C)c2c1CCCCC2=O`, the growth with T-47D breast is 15.2%; in the assay on BT-549 breast, 50.1%; in the assay with MDA-MB-435 melanoma it was 21.7%; with SW-620 colon, 54%; with MCF7 breast it was 12.3%; in the assay on HCT-116 colon it was 17.6%. Further, the growth in the assay with HCC-2998 colon was 15.8%; in the assay on KM12 colon, 24.9%.
